The full data set covers some 21,000 targets. This sample favours those with the largest changes.
Each target was assayed with Cc1cc(ccc1-c1ccccc1)C(=O)N1CCCN(CC1)C(=O)CCl [compound 10] (assay: probe-labelled cysteine peptide fold change vs DMSO (competition) (log2 fold change); higher = less target engagement (more negative = stronger competition)). Conditions: 10 µM; THP-1; incubation time: 4 h.
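Further: competitive profiling in live THP-1 cells: cysteine peptides tagged with an iodoacetamide desthiobiotin (IA-DTB) probe, intensity after compound treatment relative to DMSO-treated cells.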

Chain of UniProt A2RTX5 (A2RTX5 whole entry, looked up): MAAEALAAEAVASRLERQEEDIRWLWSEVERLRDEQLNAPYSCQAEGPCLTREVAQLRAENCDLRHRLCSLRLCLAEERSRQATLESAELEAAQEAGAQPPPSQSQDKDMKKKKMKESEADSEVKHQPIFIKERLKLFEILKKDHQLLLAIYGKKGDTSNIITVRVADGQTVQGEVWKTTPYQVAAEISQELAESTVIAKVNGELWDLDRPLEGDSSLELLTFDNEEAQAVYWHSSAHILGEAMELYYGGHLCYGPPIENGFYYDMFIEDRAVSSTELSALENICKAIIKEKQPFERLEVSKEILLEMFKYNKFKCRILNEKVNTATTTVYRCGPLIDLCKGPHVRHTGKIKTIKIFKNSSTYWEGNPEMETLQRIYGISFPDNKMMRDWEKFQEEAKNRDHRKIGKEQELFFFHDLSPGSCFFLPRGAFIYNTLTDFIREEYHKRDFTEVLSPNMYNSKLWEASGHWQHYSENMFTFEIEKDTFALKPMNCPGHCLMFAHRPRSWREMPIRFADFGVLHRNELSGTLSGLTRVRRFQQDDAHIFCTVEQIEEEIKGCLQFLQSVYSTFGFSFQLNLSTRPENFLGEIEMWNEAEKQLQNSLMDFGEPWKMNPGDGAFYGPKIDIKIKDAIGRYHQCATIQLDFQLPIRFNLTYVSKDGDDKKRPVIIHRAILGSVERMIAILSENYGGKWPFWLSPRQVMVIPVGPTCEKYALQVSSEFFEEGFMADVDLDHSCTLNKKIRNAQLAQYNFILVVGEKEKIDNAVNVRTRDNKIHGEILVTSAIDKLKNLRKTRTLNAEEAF
Chain of UniProt Q15005 (Q15005 whole entry): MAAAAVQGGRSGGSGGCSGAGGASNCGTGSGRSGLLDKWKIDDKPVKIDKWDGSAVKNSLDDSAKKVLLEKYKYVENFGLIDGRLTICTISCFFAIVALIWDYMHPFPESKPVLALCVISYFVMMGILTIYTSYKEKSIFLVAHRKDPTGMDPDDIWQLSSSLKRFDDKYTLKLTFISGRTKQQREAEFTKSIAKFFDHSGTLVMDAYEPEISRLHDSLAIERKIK
Chain of UniProt Q9Y6N5 (Q9Y6N5 whole entry, looked up): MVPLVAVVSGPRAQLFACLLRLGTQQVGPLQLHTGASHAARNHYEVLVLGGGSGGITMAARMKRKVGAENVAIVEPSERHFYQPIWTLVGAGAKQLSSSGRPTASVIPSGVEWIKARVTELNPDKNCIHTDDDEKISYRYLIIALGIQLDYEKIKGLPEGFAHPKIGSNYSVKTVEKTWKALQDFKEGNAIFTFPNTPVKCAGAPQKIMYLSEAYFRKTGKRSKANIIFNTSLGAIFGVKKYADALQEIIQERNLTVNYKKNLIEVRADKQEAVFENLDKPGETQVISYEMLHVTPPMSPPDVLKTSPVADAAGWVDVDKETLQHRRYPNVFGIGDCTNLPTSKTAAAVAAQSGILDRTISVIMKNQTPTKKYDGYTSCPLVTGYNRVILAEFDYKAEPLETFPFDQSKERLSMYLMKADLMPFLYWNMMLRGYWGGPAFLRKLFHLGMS
Chain of UniProt O75391 (O75391 whole entry, looked up): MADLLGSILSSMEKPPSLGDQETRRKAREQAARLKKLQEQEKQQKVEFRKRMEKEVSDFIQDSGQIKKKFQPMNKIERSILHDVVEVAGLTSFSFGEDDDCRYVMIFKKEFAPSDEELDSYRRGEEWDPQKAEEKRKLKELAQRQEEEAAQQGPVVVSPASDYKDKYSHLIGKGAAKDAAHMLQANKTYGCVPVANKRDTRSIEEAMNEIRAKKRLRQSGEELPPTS
Chain of UniProt Q9NQ88 (Q9NQ88 whole entry, looked up): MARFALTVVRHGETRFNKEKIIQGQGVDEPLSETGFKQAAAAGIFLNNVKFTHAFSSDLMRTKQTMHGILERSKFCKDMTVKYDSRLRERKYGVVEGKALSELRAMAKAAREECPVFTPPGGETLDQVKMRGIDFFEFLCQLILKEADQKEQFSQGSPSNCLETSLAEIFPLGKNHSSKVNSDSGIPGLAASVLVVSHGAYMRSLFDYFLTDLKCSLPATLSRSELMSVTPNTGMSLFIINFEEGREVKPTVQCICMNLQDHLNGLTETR
Chain of UniProt P08240 (P08240 whole entry, looked up): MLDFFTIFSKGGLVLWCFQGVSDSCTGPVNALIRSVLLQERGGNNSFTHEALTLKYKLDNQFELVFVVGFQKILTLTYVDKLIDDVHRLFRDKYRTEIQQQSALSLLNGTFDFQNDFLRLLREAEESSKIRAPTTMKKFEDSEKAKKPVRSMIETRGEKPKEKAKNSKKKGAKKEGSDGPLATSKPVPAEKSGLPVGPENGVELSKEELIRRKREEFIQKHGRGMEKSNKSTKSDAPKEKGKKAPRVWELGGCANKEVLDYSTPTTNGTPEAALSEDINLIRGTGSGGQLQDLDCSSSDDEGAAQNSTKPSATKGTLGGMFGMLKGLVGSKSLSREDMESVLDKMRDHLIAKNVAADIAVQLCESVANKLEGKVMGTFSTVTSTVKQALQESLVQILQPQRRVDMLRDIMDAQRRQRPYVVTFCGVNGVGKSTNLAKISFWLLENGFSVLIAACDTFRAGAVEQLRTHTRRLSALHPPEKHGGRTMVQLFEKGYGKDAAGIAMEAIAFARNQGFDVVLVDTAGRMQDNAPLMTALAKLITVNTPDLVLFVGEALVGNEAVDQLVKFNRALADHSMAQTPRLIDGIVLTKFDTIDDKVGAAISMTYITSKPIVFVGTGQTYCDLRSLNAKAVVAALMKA
Chain of UniProt Q9NVG8 (Q9NVG8 whole entry, looked up): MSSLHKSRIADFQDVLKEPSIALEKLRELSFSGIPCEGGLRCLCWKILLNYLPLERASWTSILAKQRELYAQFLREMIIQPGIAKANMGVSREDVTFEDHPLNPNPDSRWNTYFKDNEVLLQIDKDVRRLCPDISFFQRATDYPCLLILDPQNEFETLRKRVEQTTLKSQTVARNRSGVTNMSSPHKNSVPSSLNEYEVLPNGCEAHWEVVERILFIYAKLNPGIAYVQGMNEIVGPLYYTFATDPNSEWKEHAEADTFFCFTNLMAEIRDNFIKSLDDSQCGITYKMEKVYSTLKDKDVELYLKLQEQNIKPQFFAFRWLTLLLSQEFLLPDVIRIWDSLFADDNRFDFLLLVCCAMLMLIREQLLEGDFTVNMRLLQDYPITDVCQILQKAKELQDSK
Chain of UniProt Q9UM82 (Q9UM82 whole entry): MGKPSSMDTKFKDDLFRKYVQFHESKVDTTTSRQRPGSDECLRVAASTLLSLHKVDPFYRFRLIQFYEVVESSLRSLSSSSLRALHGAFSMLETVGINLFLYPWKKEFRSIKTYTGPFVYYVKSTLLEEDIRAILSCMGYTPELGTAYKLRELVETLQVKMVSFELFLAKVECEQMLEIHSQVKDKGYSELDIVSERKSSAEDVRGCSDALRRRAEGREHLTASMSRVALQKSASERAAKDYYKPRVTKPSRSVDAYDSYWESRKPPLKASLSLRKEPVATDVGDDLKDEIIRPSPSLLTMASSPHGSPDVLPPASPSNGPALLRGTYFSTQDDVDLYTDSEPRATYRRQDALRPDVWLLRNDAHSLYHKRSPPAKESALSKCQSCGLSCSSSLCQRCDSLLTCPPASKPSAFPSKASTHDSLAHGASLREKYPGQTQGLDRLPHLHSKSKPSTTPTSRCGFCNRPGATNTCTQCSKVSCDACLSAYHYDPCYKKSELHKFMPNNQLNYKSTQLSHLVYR
Chain of UniProt P31948 (P31948 whole entry, looked up): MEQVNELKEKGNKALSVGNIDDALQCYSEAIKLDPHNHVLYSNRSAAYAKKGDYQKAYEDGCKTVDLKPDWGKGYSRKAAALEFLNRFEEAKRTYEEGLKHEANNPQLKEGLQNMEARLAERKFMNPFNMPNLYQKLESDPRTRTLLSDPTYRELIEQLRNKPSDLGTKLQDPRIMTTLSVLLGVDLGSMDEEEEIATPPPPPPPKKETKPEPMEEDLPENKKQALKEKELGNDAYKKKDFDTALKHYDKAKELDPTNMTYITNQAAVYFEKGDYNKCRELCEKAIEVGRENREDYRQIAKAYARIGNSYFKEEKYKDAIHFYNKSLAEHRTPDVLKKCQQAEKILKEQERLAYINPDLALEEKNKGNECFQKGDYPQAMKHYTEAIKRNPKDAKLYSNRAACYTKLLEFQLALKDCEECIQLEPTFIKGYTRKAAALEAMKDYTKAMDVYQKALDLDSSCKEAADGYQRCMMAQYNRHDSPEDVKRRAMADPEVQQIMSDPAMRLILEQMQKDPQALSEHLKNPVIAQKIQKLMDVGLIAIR
Chain of UniProt Q8IY95 (Q8IY95 whole entry, looked up): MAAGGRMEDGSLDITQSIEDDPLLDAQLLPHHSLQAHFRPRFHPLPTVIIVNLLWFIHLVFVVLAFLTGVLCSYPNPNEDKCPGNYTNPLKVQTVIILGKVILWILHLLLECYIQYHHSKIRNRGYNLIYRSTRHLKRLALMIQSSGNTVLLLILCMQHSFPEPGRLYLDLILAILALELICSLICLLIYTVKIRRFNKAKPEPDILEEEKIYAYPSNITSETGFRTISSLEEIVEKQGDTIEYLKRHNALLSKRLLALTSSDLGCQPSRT
Chain of UniProt Q92844 (Q92844 whole entry, looked up): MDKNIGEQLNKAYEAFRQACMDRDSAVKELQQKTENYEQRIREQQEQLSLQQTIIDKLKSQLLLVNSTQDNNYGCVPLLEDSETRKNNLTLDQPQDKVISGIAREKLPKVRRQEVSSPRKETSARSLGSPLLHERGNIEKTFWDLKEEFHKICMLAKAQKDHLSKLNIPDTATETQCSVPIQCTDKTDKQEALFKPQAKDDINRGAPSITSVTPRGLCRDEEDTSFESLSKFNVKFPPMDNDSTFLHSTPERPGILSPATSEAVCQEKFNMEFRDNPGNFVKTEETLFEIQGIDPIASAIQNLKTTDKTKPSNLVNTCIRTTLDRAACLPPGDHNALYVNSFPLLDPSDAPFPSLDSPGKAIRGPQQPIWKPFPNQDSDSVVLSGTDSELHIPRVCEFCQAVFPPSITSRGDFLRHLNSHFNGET

Row | Target | probe-labelled cysteine peptide fold change
1 | SORD_Q00796_301_YCNTWPVAISMLASK (UniProt Q00796) | 0.251
2 | TET2_Q6N021_784_VEECFHGENQYSK (UniProt Q6N021) | -0.295
3 | SQOR_Q9Y6N5_201_CAGAPQK (UniProt Q9Y6N5) | -0.191
4 | SORD_Q00796_179_VLVCGAGPIGMVTLLVAK (UniProt Q00796) | -0.0988
5 | TONSL_Q96HA7_231_ECAHTMR (UniProt Q96HA7) | -0.316
6 | SYK_P43405_597_MGCPAGCPR (UniProt P43405) | 0.0815
7 | SPAG7_O75391_101_SILHDVVEVAGLTSFSFGEDDDCR (UniProt O75391) | -0.0328
8 | STAT6_P42226_228_CESLVDIYSQLQQEVGAAGGELEPK (UniProt P42226) | 0.0404
9 | THOC2_Q8NI27_436_DVFNMFCYLGPHLSHDPILFAK (UniProt Q8NI27) | 0.0617
10 | TNFAIP3_P21580_158_SQEFVETGLCYDTR (UniProt P21580) | -0.274
11 | STIP1_P31948_471_CMMAQYNR (UniProt P31948) | 0.271
12 | TMEM120A_Q9BXJ8_47_LQNNCTSSITR (UniProt Q9BXJ8) | -0.176
13 | TEPSIN_Q96N21_273_ACGLLNCEAVLQLLTCHLR (UniProt Q96N21) | 0.821
14 | SRPRA_P08240_253_VWELGGCANK (UniProt P08240) | -0.192
15 | ST14_Q9Y5Y6_602+604_DCDCGLR (UniProt Q9Y5Y6) | -0.217
16 | TANK_Q92844_318_TKPSNLVNTCIR (UniProt Q92844) | -0.257
17 | TBC1D13_Q9NVG8_387_LLQDYPITDVCQILQK (UniProt Q9NVG8) | -0.0681
18 | TNPO1_Q92973_862_DDLRDMFCK (UniProt Q92973) | -0.311
19 | SPAG5_Q96R06_907_TEQETLLLSTACPPTQEHPLPNDR (UniProt Q96R06) | -0.115
20 | TIGAR_Q9NQ88_114_EECPVFTPPGGETLDQVK (UniProt Q9NQ88) | -0.225

Row | Target | probe-labelled cysteine peptide fold change
21 | SPATA2_Q9UM82_41_QRPGSDECLR (UniProt Q9UM82) | -0.46
22 | SNX6_Q9UNH7_347+348_DVLQAETSQQLCCQK (UniProt Q9UNH7) | -0.288
23 | TFCP2_Q12800_72_ILPFQYVLCAATSPAVK (UniProt Q12800) | 0.339
24 | SNX6_Q9UNH7_149_TVAMHEVFLCR (UniProt Q9UNH7) | -0.37
25 | TDRD7_Q8NHU6_77_SGEITCYAMACTETAR (UniProt Q8NHU6) | -0.0811
26 | TNS3_Q68CZ2_512_DRETDILDDEMPHHDLHSVDSLGTLSSSEGPQSAHLGPFTCHK (UniProt Q68CZ2) | -0.555
27 | TMEM192_Q8IY95_266_RLLALTSSDLGCQPSR (UniProt Q8IY95) | -0.0328
28 | TOPBP1_Q92547_911_VVVCVSK (UniProt Q92547) | -0.0487
29 | TEP1_Q99973_2105_TPVLIHSFPACHR (UniProt Q99973) | -0.0307
30 | TBCD_Q9BTW9_1055_TLDHVLTHGCFDIFTTEEDHPFAVK (UniProt Q9BTW9) | -0.188
31 | TARSL2_A2RTX5_637_YHQCATIQLDFQLPIR (UniProt A2RTX5) | 0.00987
32 | STXBP5_Q5T5C0_697_SRQPSGAGLCDISEGTVVPEDR (UniProt Q5T5C0) | -0.389
33 | TNPO1_Q92973_205_SHAVACVNQFIISR (UniProt Q92973) | 0.172
34 | SUZ12_Q15022_494_IDVSINECYDGSYAGNPQDIHR (UniProt Q15022) | 0.105
35 | STAM2_O75886_76_VPHVALQALTLLGACVANCGK (UniProt O75886) | -0.0779
36 | STRN_O43815_316_EDQCLMPEAWNVDQGVITK (UniProt O43815) | -0.23
37 | THOP1_P52888_175_KLSLLCIDFNK (UniProt P52888) | -0.00153
38 | SPCS2_Q15005_17+26_SGGSGGCSGAGGASNCGTGSGR (UniProt Q15005) | -0.494
39 | TMA16_Q96EY4_162_KICANDAIPK (UniProt Q96EY4) | -0.041
40 | THUMPD1_Q9NXG2_31_CDAGGPR (UniProt Q9NXG2) | 0.347

Same assay, conditions: 50 µM; THP-1; incubation time: 4 h

Row | Target | probe-labelled cysteine peptide fold change
41 | SORD_Q00796_301_YCNTWPVAISMLASK (UniProt Q00796) | 0.115
42 | TET2_Q6N021_784_VEECFHGENQYSK (UniProt Q6N021) | -0.385
43 | SQOR_Q9Y6N5_201_CAGAPQK (UniProt Q9Y6N5) | -0.122
44 | SORD_Q00796_179_VLVCGAGPIGMVTLLVAK (UniProt Q00796) | -1.77
45 | TONSL_Q96HA7_231_ECAHTMR (UniProt Q96HA7) | -1.42
46 | SYK_P43405_597_MGCPAGCPR (UniProt P43405) | -0.138
47 | SPAG7_O75391_101_SILHDVVEVAGLTSFSFGEDDDCR (UniProt O75391) | -0.0999
48 | STAT6_P42226_228_CESLVDIYSQLQQEVGAAGGELEPK (UniProt P42226) | -0.0978
49 | THOC2_Q8NI27_436_DVFNMFCYLGPHLSHDPILFAK (UniProt Q8NI27) | 0.215
50 | TNFAIP3_P21580_158_SQEFVETGLCYDTR (UniProt P21580) | 0.0322
51 | STIP1_P31948_471_CMMAQYNR (UniProt P31948) | -0.0499
52 | TMEM120A_Q9BXJ8_47_LQNNCTSSITR (UniProt Q9BXJ8) | -0.0504
53 | TEPSIN_Q96N21_273_ACGLLNCEAVLQLLTCHLR (UniProt Q96N21) | 2.62
54 | SRPRA_P08240_253_VWELGGCANK (UniProt P08240) | -0.783
55 | ST14_Q9Y5Y6_602+604_DCDCGLR (UniProt Q9Y5Y6) | -1.07
56 | TANK_Q92844_318_TKPSNLVNTCIR (UniProt Q92844) | -0.558
57 | TBC1D13_Q9NVG8_387_LLQDYPITDVCQILQK (UniProt Q9NVG8) | -0.374
58 | TNPO1_Q92973_862_DDLRDMFCK (UniProt Q92973) | -0.192
59 | SPAG5_Q96R06_907_TEQETLLLSTACPPTQEHPLPNDR (UniProt Q96R06) | 0.0555
60 | TIGAR_Q9NQ88_114_EECPVFTPPGGETLDQVK (UniProt Q9NQ88) | -1.35

Row | Target | probe-labelled cysteine peptide fold change
61 | SPATA2_Q9UM82_41_QRPGSDECLR (UniProt Q9UM82) | -1.35
62 | SNX6_Q9UNH7_347+348_DVLQAETSQQLCCQK (UniProt Q9UNH7) | -0.619
63 | TFCP2_Q12800_72_ILPFQYVLCAATSPAVK (UniProt Q12800) | 0.0755
64 | SNX6_Q9UNH7_149_TVAMHEVFLCR (UniProt Q9UNH7) | -1.4
65 | TDRD7_Q8NHU6_77_SGEITCYAMACTETAR (UniProt Q8NHU6) | -1.42
66 | TNS3_Q68CZ2_512_DRETDILDDEMPHHDLHSVDSLGTLSSSEGPQSAHLGPFTCHK (UniProt Q68CZ2) | -1.66
67 | TMEM192_Q8IY95_266_RLLALTSSDLGCQPSR (UniProt Q8IY95) | 0.17
68 | TOPBP1_Q92547_911_VVVCVSK (UniProt Q92547) | -0.114
69 | TEP1_Q99973_2105_TPVLIHSFPACHR (UniProt Q99973) | -0.291
70 | TBCD_Q9BTW9_1055_TLDHVLTHGCFDIFTTEEDHPFAVK (UniProt Q9BTW9) | -0.0289
71 | TARSL2_A2RTX5_637_YHQCATIQLDFQLPIR (UniProt A2RTX5) | 0.158
72 | STXBP5_Q5T5C0_697_SRQPSGAGLCDISEGTVVPEDR (UniProt Q5T5C0) | -0.218
73 | TNPO1_Q92973_205_SHAVACVNQFIISR (UniProt Q92973) | 0.0841
74 | SUZ12_Q15022_494_IDVSINECYDGSYAGNPQDIHR (UniProt Q15022) | 0.302
75 | STAM2_O75886_76_VPHVALQALTLLGACVANCGK (UniProt O75886) | 0.0749
76 | STRN_O43815_316_EDQCLMPEAWNVDQGVITK (UniProt O43815) | -0.374
77 | THOP1_P52888_175_KLSLLCIDFNK (UniProt P52888) | 0.0417
78 | SPCS2_Q15005_17+26_SGGSGGCSGAGGASNCGTGSGR (UniProt Q15005) | -1.1
79 | TMA16_Q96EY4_162_KICANDAIPK (UniProt Q96EY4) | -0.333
80 | THUMPD1_Q9NXG2_31_CDAGGPR (UniProt Q9NXG2) | 1.08
